Laboratory results reported in PubChem BioAssay (EPA / NIEHS).
Values joined by “and” are separate entries in the source; they are usually repeats but may differ in a detail not shown here. Equal values may be shown once. Inconclusive results are not listed. The source holds several records for some structures; these can differ, active in one and inactive in another. Active and inactive are the calls of the source. The calls were made as follows: active = hit-call score of the fitted dose curve at least 0.9, where 1 is the maximum; inconclusive = response in the unintended direction; inactive = score below 0.9.

Columns and labels:
[1] = target: human Phosphodiesterase 4A1 (PDE4A1), PDE4A (gene 5141) (UniProt P27815); assay: NVS_ENZ_hPDE4A1: NovaScreen (NVS) Enzymatic Assay for human Phosphodiesterase 4A1 (PDE4A1) (AID 2283191)
human Phosphodiesterase 4A1 (PDE4A1), PDE4A (gene 5141), sequence (P27815 whole entry, looked up): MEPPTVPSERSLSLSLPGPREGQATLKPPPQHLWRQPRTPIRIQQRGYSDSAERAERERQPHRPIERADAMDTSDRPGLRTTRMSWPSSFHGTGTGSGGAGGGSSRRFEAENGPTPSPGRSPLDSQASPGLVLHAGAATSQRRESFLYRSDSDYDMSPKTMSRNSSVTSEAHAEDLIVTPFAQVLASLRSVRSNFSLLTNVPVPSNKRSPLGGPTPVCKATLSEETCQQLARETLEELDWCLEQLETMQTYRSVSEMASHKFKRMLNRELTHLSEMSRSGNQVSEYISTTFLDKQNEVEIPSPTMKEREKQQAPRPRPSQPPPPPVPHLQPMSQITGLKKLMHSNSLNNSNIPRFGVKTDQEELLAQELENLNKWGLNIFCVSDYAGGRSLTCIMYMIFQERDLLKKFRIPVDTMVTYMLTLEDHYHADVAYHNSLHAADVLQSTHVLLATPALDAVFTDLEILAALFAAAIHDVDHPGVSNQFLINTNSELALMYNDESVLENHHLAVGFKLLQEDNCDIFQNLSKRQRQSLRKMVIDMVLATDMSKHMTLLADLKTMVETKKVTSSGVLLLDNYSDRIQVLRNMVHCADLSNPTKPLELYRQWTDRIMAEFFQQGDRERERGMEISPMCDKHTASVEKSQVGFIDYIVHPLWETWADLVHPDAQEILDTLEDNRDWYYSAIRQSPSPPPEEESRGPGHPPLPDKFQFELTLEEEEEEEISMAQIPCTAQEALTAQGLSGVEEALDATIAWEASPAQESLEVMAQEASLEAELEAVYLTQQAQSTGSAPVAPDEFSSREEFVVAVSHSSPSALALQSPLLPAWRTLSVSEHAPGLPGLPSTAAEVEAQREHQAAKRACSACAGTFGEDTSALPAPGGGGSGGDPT
Procedure, shortened: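 Cell-free recombinant human PDE4A1 with fluorescent substrate; product separated by electrophoretic mobility shift, 1 h. Screened at 25 uM, then up to 50 uM in concentration-response; loss of signal fitted against DMSO.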

[2] = target: human Phosphoinositide 3-kinase alpha (PI3Ka), PIK3CA (gene 5290) (UniProt P42336); assay: NVS_ENZ_hPI3Ka: NovaScreen (NVS) Enzymatic Assay for human Phosphoinositide 3-kinase alpha (PI3Ka) (AID 2283196)
human Phosphoinositide 3-kinase alpha (PI3Ka), PIK3CA (gene 5290), sequence (P42336 whole entry, looked up): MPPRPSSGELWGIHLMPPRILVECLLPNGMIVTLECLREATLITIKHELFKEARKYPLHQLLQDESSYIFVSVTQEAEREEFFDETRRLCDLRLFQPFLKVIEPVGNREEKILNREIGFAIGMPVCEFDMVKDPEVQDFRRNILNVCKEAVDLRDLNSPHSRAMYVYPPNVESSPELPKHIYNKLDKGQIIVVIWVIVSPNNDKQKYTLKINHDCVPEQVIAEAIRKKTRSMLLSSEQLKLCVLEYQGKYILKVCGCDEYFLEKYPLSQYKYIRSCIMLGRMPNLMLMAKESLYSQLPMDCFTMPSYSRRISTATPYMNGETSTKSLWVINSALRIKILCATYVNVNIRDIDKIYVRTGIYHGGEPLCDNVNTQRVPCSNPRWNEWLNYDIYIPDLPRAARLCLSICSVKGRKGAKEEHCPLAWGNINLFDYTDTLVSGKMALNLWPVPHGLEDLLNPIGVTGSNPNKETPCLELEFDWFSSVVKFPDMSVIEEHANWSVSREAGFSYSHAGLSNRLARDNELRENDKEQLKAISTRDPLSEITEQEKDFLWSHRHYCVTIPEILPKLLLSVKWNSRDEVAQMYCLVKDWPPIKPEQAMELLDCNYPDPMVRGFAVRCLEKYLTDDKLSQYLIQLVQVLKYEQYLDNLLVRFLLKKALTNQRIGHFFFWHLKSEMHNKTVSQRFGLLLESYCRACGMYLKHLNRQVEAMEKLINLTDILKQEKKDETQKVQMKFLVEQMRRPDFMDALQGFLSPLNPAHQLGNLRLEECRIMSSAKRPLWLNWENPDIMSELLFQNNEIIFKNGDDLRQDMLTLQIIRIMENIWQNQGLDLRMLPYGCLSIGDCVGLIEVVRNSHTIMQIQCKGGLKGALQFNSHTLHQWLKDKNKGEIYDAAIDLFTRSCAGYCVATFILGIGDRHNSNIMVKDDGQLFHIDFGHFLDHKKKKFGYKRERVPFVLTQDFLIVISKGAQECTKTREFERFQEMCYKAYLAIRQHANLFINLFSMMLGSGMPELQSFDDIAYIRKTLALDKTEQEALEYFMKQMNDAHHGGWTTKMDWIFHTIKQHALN
Method: (§1) NVS_ENZ_hPI3Ka is a biochemical, single-readout assay that uses extracted gene-proteins in a cell-free assay. Measurements were taken 1 hour after chemical dosing in a 384-well plate.NVS_ENZ_hPI3Ka is one of one assay component(s) measured or calculated from the NVS_ENZ_hPI3Ka assay. It is designed to make measurements of enzyme activity, a form of enzyme reporter, as detected with fluorescence intensity signals by Fluorescence and electrophoretic mobility shift technology.Data from the assay component NVS_ENZ_hPI3Ka was analyzed into 1 assay endpoint. This assay endpoint, NVS_ENZ_hPI3Ka, was analyzed in the positive analysis fitting direction relative to DMSO as the negative control and baseline of activity. Using a type of enzyme reporter, loss-of-signal activity can be used to understand changes in the enzymatic activity as they relate to the gene PIK3CA. Furthermore, this assay endpoint can be referred to as a primary readout, because this assay has produced multiple assay endpoints where this one serves a enzymatic activity function. To generalize the intended target to other relatable targets, this assay endpoint is annotated to the kinase intended target family, where the subfamily is phosphoinositol kinase.
(§2) Binding assays used specific radioligands (tritiated, iodinated) with non-radioactive competitive displacement ligands in agonist or antagonist protocols (as indicated) and various reference compounds and inhibitors to titrate specific binding to receptors and transporters. Most enzyme assays (CYPs, kinases, phosphatases, proteases, HDACs) used recombinant protein and specific substrates (fluorescence mostly, some colorimetric and radioactive) and inhibitors, followed by a biochemical separation of substrate and product. All assays for the biochemical HTS were initially run in duplicate at a single concentration (10 uM for CYP450 assays and 25 uM for all others). Assay-chemical combinations meeting a pre-defined threshold (e.g., 30% inhibition and other criteria defined below) were then run in singleton concentration-response format with maximum concentration of 20 uM for CYPs and 50 uM for all others. Each assay was run with positive and negative controls, and concurrent controls on every plate. The follow-up (secondary) screen tested active chemical-pairs in concentration series, as well as a few additional assays not tested in the primary screen, some selected negative inactives, and several cases re-run in the concentration series for confirmatory purposes.

[3] = target: human Matrix Metalloproteinase-9 (MMP9), MMP9 (gene 4318) (UniProt P14780); assay: NVS_ENZ_hMMP9: NovaScreen (NVS) Enzymatic Assay for human Matrix Metalloproteinase-9 (MMP9) (AID 2283190);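 also: cell-free recombinant MMP9 protease activity read by fluorescent substrate signal; active means inhibition seen as loss of fluorescence signal versus DMSO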
human Matrix Metalloproteinase-9 (MMP9), MMP9 (gene 4318), sequence (P14780 whole entry, looked up): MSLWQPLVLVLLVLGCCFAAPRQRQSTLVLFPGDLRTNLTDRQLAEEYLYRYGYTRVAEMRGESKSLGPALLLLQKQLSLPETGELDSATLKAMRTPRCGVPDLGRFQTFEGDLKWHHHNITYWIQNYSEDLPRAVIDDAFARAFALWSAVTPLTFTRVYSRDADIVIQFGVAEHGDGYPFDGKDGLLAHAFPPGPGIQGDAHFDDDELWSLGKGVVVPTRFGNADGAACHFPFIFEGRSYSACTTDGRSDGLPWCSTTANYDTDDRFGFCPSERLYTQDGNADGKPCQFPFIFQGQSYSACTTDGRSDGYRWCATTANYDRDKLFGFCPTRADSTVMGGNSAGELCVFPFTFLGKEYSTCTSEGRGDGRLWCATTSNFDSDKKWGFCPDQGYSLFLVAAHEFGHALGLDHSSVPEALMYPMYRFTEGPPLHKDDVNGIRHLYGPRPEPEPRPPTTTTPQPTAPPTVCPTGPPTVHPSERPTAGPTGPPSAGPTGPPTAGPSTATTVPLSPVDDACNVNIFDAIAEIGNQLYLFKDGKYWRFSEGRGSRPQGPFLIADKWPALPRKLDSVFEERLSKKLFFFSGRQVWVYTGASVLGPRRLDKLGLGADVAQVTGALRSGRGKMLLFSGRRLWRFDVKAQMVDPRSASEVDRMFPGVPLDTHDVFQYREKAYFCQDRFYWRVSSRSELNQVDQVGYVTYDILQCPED
Procedure, shortened: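 Extracted enzyme, fluorescent substrate, 1 h post-dose read. Single conc 25 uM in duplicate, then concentration series for actives. Activity = signal loss relative to DMSO negative control.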

[4] = target: human Phosphodiesterase 5 (PDE5), PDE5A (gene 8654) (UniProt O76074); assay: NVS_ENZ_hPDE5: NovaScreen (NVS) Enzymatic Assay for human Phosphodiesterase 5 (PDE5) (AID 2283194)
Method: as §1, with “NVS_ENZ_hPDE5” for “NVS_ENZ_hPI3Ka”, “plate.NVS_ENZ_hPDE5” for “plate.NVS_ENZ_hPI3Ka”, “NVS_ENZ_hPDE5,” for “NVS_ENZ_hPI3Ka,”, “PDE5A.” for “PIK3CA.”, “esterase” for “kinase”, “phosphodiesterase.” for “phosphoinositol kinase.”
as §2, with “Assay-chemical combinations meeting a pre-defined threshold (e.g., 30% inhibition and other criteria defined below) were then run in singleton concentration-response format with maximum concentration of 20 uM for CYPs and 50 uM for all others.” left out

[5] = target: cAMP-dependent protein kinase catalytic subunit alpha (Homo sapiens) (UniProt P17612); assay: NVS_ENZ_hPKA: NovaScreen (NVS) Enzymatic Assay for human Protein Kinase A (PKA) (AID 2283192)
Method: as §1, with “NVS_ENZ_hPKA” for “NVS_ENZ_hPI3Ka”, “plate.NVS_ENZ_hPKA” for “plate.NVS_ENZ_hPI3Ka”, “NVS_ENZ_hPKA,” for “NVS_ENZ_hPI3Ka,”, “PRKACA.” for “PIK3CA.”, “serine/threonine” for “phosphoinositol”
Binding assays used specific radioligands (tritiated, iodinated) with non-radioactive competitive displacement ligands in agonist or antagonist protocols (as indicated) and various reference compounds and inhibitors to titrate specific binding to receptors and transporters. Most enzyme assays (CYPs, kinases, phosphatases, proteases, HDACs) used recombinant protein and specific substrates (fluorescence mostly, some colorimetric and radioactive) and inhibitors, followed by a biochemical separation of substrate and product. All assays for the biochemical HTS were initially run in duplicate at a single concentration (10 uM for CYP450 assays and 25 uM for all others). […]

[6] = target: human Mitogen- and Stress-activated Protein Kinase-1 (Msk1), RPS6KA5 (gene 9252) (UniProt O75582); assay: NVS_ENZ_hMsk1: NovaScreen (NVS) Enzymatic Assay for human Mitogen- and Stress-activated Protein Kinase-1 (Msk1) (AID 2283187)
human Mitogen- and Stress-activated Protein Kinase-1 (Msk1), RPS6KA5 (gene 9252), sequence (O75582 whole entry, looked up): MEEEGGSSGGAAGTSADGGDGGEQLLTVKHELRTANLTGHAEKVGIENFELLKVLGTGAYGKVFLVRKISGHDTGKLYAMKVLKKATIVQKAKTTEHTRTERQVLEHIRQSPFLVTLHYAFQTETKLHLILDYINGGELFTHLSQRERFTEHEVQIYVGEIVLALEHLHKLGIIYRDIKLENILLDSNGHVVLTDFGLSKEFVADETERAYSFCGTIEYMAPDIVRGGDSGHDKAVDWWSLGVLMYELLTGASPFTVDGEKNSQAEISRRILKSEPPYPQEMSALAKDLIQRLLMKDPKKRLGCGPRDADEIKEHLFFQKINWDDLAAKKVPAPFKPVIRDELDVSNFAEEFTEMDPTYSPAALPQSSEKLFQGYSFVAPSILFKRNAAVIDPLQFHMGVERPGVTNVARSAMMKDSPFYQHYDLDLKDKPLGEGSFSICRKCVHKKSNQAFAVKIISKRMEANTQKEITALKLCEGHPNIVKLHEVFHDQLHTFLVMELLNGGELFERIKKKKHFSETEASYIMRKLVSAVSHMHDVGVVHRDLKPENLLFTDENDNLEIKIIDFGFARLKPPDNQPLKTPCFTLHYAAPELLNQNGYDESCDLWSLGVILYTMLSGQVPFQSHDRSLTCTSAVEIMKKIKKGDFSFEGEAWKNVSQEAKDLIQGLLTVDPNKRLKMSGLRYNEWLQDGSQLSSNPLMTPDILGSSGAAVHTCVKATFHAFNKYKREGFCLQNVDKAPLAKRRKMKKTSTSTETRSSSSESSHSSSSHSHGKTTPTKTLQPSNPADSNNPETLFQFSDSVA
Procedure, shortened: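 Recombinant kinase with fluorescent substrate; product separated by electrophoretic mobility shift, read 1 h after dosing. Screened in duplicate at 25 uM; hits (e.g. ≥30% inhibition) tested in concentration–response up to 50 uM. DMSO baseline.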

[7] = target: human NIMA (Never In Mitosis Gene A)-Related Kinase 2 (NEK2), NEK2 (gene 4751) (UniProt P51955); assay: NVS_ENZ_hNEK2: NovaScreen (NVS) Enzymatic Assay for human NIMA (Never In Mitosis Gene A)-Related Kinase 2 (NEK2) (AID 2283188)
Procedure, shortened: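 Cell-free NEK2 enzyme activity after 1 h exposure, read by fluorescence with electrophoretic mobility shift separating substrate and product. Primary screen in duplicate at 25 uM; actives then run as concentration series. Loss of signal versus DMSO scored.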

[8] = target: human p21 Activated Kinase 4 (PAK4), PAK4 (gene 10298) (UniProt O96013); assay: NVS_ENZ_hPAK4: NovaScreen (NVS) Enzymatic Assay for human p21 Activated Kinase 4 (PAK4) (AID 2283189)
Procedure, shortened: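 Cell-free recombinant human PAK4 activity assay; fluorescent substrate and product separated by electrophoretic mobility shift, read 1 h after dosing. Initially tested in duplicate at 25 uM, relative to DMSO baseline.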

[9] = target: human Phosphodiesterase 10 (PDE10), PDE10A (gene 10846) (UniProt Q9Y233); assay: NVS_ENZ_hPDE10: NovaScreen (NVS) Enzymatic Assay for human Phosphodiesterase 10 (PDE10) (AID 2283195)
human Phosphodiesterase 10 (PDE10), PDE10A (gene 10846), sequence (Q9Y233 whole entry, looked up): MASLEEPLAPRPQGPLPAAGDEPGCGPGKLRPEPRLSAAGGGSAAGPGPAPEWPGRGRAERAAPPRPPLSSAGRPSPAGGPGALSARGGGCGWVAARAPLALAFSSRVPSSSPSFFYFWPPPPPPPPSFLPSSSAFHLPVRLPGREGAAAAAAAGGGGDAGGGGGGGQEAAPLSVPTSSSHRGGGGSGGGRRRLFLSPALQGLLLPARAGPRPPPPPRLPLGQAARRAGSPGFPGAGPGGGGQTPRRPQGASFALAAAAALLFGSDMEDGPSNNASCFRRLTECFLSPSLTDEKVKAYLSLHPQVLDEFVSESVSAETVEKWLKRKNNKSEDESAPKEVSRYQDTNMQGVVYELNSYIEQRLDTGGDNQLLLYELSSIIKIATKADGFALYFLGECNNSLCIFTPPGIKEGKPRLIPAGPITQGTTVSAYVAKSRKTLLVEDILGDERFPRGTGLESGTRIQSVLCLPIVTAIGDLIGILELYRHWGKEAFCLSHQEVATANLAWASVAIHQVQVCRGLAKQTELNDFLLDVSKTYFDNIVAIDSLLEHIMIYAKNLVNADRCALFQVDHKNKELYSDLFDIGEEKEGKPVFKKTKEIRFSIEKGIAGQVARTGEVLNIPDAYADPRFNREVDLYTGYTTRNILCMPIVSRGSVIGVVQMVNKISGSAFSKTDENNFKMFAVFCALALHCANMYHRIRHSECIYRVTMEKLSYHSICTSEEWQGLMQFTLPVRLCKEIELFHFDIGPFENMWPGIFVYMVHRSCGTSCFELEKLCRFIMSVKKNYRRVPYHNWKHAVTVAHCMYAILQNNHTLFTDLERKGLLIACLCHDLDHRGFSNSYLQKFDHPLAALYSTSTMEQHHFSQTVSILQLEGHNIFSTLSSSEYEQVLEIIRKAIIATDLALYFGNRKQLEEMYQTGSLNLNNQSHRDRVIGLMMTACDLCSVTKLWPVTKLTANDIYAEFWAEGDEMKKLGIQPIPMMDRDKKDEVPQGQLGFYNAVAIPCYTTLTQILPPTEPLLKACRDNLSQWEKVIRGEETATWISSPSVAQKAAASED
Procedure, shortened: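 Fluorescence/mobility-shift readout of PDE10A enzyme activity, taken 1 h post-dosing. Primary screen in duplicate at 25 uM; actives (e.g. ≥30% inhibition) retested as singleton concentration-response, top concentration 50 uM.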

PPP2CA (gene 5515) = PPP2CA (gene 5515) (UniProt P67775); assay: NVS_ENZ_hPPP2CA: NovaScreen (NVS) Enzymatic Assay for human Protein Phosphatase 2 Aatalytic subunit Alpha (PPP2CA) (AID 2283199)
PPP2CA (gene 5515), sequence (P67775 whole entry, looked up): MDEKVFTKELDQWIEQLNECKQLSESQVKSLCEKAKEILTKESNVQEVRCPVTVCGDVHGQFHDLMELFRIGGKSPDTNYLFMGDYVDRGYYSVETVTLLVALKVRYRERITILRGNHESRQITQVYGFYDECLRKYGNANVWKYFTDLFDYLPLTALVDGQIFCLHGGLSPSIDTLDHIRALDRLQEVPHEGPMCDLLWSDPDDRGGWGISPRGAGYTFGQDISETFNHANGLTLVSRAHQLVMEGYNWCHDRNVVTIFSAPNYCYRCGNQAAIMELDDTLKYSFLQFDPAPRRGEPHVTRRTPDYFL
Procedure, shortened: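 Recombinant human PPP2CA with fluorescent substrate; product separated from substrate by electrophoretic mobility shift, read 1.33 h after dosing. Duplicate single-point at 25 uM, then singleton concentration-response up to 50 uM; loss of signal versus DMSO.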

## COc1nc(NC(C)C)nc(NC(C)C)n1
[1]
  AC50: 13.4 µM (active)

## CN(C)C(=S)SSC(=S)N(C)C
[2]
  outcome: inactive

## COc1ccc(C(c2ccc(OC)cc2)C(Cl)(Cl)Cl)cc1
[3]
  outcome: inactive

## Cc1ccc(-c2c(Cl)nc(C#N)n2S(=O)(=O)N(C)C)cc1
[4]
  AC50: 11.7 µM (active)

## CON(C)C(=O)Nc1ccc(Cl)c(Cl)c1
[1]
  AC50: 3.85 µM (active)
[4]
  AC50: 7.19 µM (active) and 9.03 µM (active)

## CCCCNC(=O)n1c(NC(=O)OC)nc2ccccc21
[3]
  outcome: inactive
[4]
  outcome: inactive

## N#Cc1nn(-c2c(Cl)cc(C(F)(F)F)cc2Cl)c(N)c1S(=O)C(F)(F)F (stereo unspecified)
[5]
  outcome: inactive
[2]
  outcome: inactive

## CCCN(CCC)c1c([N+](=O)[O-])cc(S(N)(=O)=O)cc1[N+](=O)[O-]
[6]
  outcome: inactive
[7]
  outcome: inactive
[8]
  outcome: inactive
[1]
  outcome: inactive
[4]
  outcome: inactive
[9]
  outcome: inactive
[2]
  outcome: inactive
PPP2CA (gene 5515)
  outcome: inactive

## CC1=C(C(=O)Nc2ccccc2)SCCO1
[2]
  outcome: inactive

## CCNc1nc(Cl)nc(NC(C)C)n1
[1]
  AC50: 1.22 µM (active)
[4]
  AC50: 4.96 µM (active) and 8.17 µM (active)

## COc1nc(C)nc(NC(=O)NS(=O)(=O)c2ccccc2Cl)n1
[5]
  outcome: inactive
PPP2CA (gene 5515)
  outcome: inactive

## CO/C=C(/C(=O)OC)c1ccccc1Oc1cc(Oc2ccccc2C#N)ncn1
[1]
  AC50: 14 µM (active)
  outcome: inactive
[2]
  outcome: inactive

## CCNc1nc(Cl)nc(NCC)n1
[1]
  AC50: 8.46 µM (active)

## COc1cnc(OC)n2nc(NS(=O)(=O)c3c(OCC(F)F)cccc3C(F)(F)F)nc12
[9]
  outcome: inactive
PPP2CA (gene 5515)
  outcome: inactive

## O=C(Nc1ccccc1)Nc1ccnc(Cl)c1
[4]
  AC50: 10 µM (active)

## CS/C(C)=N/OC(=O)N(C)SN(C)C(=O)O/N=C(\C)SC
[2]
  outcome: inactive
